The campaign covered roughly 3,400 compounds. About 840 (25%) were called active. Inconclusive results (about 11%) are left out. Only a sample is shown. Measured potencies and affinities stand elsewhere. Unmarked numbers belong to inactive results.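 Rule for the calls: active = fitted half-maximal concentration of signal decrease at or below twice the sample's top tested concentration; inconclusive = flat curve between -70 and -30 percent, or poor fit; inactive = flat within 30 percent, signal rise, or potency above limit.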

The assay in a line: inhibitors of Toxoplasma growth in IFN-γ-primed HeLa – cell-based, ME49Luc, luciferase, 72 h, dose response (AID 1259418). Conditions: T. gondii ME49Luc in IFN-y HeLa, active compounds read low, -100% = high-dose IFN-γ control wells; at 19.5 µM unless noted.
`C=CCN1CCC2(CC1)CC(NCc1ccc(C)s1)c1ccccc1O2` (stereo not given): the max activity is -7.33% [at 1.2 µM].

Regarding `CCCCNC(=O)CC1Nc2c3ccccc3nc(=S)n2C1=O` (stereo not given), the max activity was -20.7% [at 10 µM]. For `O=C(CCC1Nc2c3ccccc3nc(=S)n2C1=O)NCCN1CCN(c2cccc(Cl)c2)CC1` (stereo not given), the max activity is 7.2% [at 5 µM]. To `O=C(CC1Nc2c3ccccc3nc(=S)n2C1=O)NCc1ccc(F)cc1` (stereo not given) belongs 15.6% [at 0.16 µM]. Consider `COc1ccccc1CNC(=O)CC1Nc2c3ccccc3nc(=S)n2C1=O` (stereo not given), for which the max activity is 46.9% [at 0.16 µM]. Under `O=C(CC1Nc2c3ccccc3nc(=S)n2C1=O)NCc1ccc(Cl)cc1` (stereo not given) stands 15.8%; under `CCCCCNC(=O)CC1Nc2c3ccccc3nc(=S)n2C1=O` (stereo not given), -10.3% [at 10 µM]; under `O=C(CC1Nc2c3ccccc3nc(=S)n2C1=O)NCc1ccccc1` (stereo not given), 26.5% [at 2.6 µM]. To `O=C(CCC1Nc2c3ccccc3nc(=S)n2C1=O)NCCN1CCN(c2ccccc2)CC1` (stereo not given) belongs 19.8% [at 0.16 µM]; to `CCc1nc(OCC(=O)Nc2ccc(Br)cc2)c2ccccc2n1`, 33.9% [at 0.68 µM]. To `CCc1onc(C)c1C1CCCN1C(=O)Cn1nc(C(F)(F)F)c2c1CCCC2` (stereo not given) belongs 9.22% [at 2.6 µM]; to `CN(C)S(=O)(=O)N1C[C@@H]2CN(Cc3ccoc3)CCO[C@H]2C1`, 25.4%; to `Cc1cnc(N2Cc3nccn3CC(CN3CCCC3)C2)nc1` (stereo not given), 46.2%. With `COc1ccc(-c2nc3c(s2)CN(C(=O)Nc2cc(C)ccc2C)CC3)cc1`, the max activity is 75%. To `COc1ccc(-c2nc(CN(c3ccccc3OC)S(=O)(=O)c3ccccc3)c(C)o2)cc1` belongs 24.5% [at 10 µM]; to `COc1ccccc1N(Cc1nc(-c2ccc(OC(C)C)cc2)oc1C)S(=O)(=O)c1ccccc1`, -5.99% [at 1.35 µM].

`CCOc1ccccc1N(Cc1nc(-c2cccc(C)c2)oc1C)S(=O)(=O)c1ccccc1`: the max activity was 3.42% [at 0.68 µM].

With `CCOc1ccc(-c2nc(CN(c3ccccc3OC)S(=O)(=O)c3ccc(C)cc3)c(C)o2)cc1`, the max activity was 17.2% [at 0.68 µM]. Under `CCOc1ccccc1CNc1nc(-c2ccc(OC)cc2)nc2ccccc12` stands -11.7% [at 0.35 µM]; under `NC(=O)C1(N2CCCCC2)CCN(c2ncc(NC(=O)c3ccccc3)cc2C(=O)O)CC1`, 14.4% [at 0.16 µM]; under `Cc1cccc(N2CCN(c3nc(-c4ccc(Cl)cc4)nc4ccccc34)CC2C)c1` (stereo not given), -29% [at 0.35 µM]. Under `Cc1ccc2c(c1C)-n1cccc1C1(CCN(C(=O)c3cccc(Br)c3)CC1)N2` stands -13.6% [at 1.35 µM]. Under `Cc1nc(OCC(=O)Nc2ccc(Cl)cc2Cl)c2ccccc2n1` stands 23% [at 5 µM]; under `Cc1ccc(-c2coc(-c3ccc(NC(=O)C(C)C)cc3)n2)c(C)c1`, -33.6% [at 5 µM]. Regarding `Cc1ccc(-c2coc(-c3ccc(NC(=O)Nc4ccccc4F)cc3)n2)cc1`, the max activity is 86.4% [at 10 µM]. To `Cc1oc(-c2ccccc2)nc1Cn1nnc(-c2nc(-c3ccc(C(F)(F)F)cc3)no2)c1C` belongs 47.1%; to `CN(C)C(=O)COCC1CN(S(C)(=O)=O)Cc2nnn(C)c21` (stereo not given), 28%; to `Cc1csc(-c2cc(S(=O)(=O)N3CCC(Cc4ccccc4)CC3)c(C)s2)n1`, -11.8% [at 0.16 µM]. Under `Cc1ccc(C(=O)Nc2c(C(=O)N3CCN(c4ccccn4)CC3)[nH]c3ccc(C)cc23)cc1` stands 31.1% [at 0.68 µM]; under `Cc1ccc2c(c1C)-n1cccc1C1(CCN(C(=O)c3ccccc3C(F)(F)F)CC1)N2`, -6.6% [at 5 µM]. Under `COc1ccc(OCC(=O)N2CCC3(CC2)Nc2cc(F)ccc2-n2cccc23)cc1` stands 4.86% [at 10 µM]. Turning to `COc1cc(OC)cc(C(=O)N2CCC3(CC2)Nc2cc(F)ccc2-n2cccc23)c1`, the max activity was 10.1%.

For `COc1ccc2c(c1)NC1(CCN(C(=O)COc3cccc(C)c3)CC1)c1cccn1-2`, the max activity was -5.04% [at 0.16 µM].

`COc1ccc2c(c1)NC1(CCN(C(=O)c3cc(OC)c(OC)c(OC)c3)CC1)c1cccn1-2`: the max activity was 9.35% [at 0.35 µM]. Under `COc1ccc(-c2nc(Nc3ccc(F)cc3Cl)c3ccccc3n2)cc1` stands 8.01%; under `Cc1oc(-c2ccccc2)nc1Cn1nnc(-c2nc(-c3ccc(Cl)cc3)no2)c1C`, 11.1%; under `N#CCSC1=Nc2ccccc2C2=NC(CC(=O)NC3CCCCC3)C(=O)N12` (stereo not given), 23.6% [at 10 µM]. Under `COCC1CN(C(=O)c2cc(C)on2)Cc2c1cnn2CC1CC1` (stereo not given) stands 27.1%. To `CC(=O)N1Cc2ncn(CC3CC3)c2C(COCC2CCOCC2)C1` (stereo not given) belongs 8.65%; to `CCOc1ccccc1C(=O)N1CCC2(CC1)Nc1ccc(C)c(C)c1-n1cccc12`, -6.2% [at 2.6 µM]; to `COc1ccccc1N(Cc1nc(-c2ccccc2)oc1C)S(=O)(=O)c1ccccc1`, -5.89% [at 0.35 µM]. With `COc1ccc(S(=O)(=O)N(Cc2nc(-c3cccc(Cl)c3)oc2C)c2ccccc2OC)cc1`, the max activity is -7.97% [at 5 µM]. Under `CCOc1ccc(NC(=O)Nc2ccc(-c3nc(-c4ccc(C)cc4)co3)cc2)cc1` stands 62.7%; under `N#CCSC1=Nc2ccccc2C2=NC(CCC(=O)NCc3ccc4c(c3)OCO4)C(=O)N12` (stereo not given), 17.8%; under `CCc1c(C)sc2c1CCN(Cc1nc(-c3cc(C)ccc3C)oc1C)C2c1ccccc1` (stereo not given), 12.6% [at 5 µM]. Under `CN1CCN(C(=O)Cc2ccsc2)Cc2cccnc21` stands 40%.

Turning to `Cc1ccnc(Nc2nc(C)c(C(=O)N3CCC(C(N)=O)(N4CCCCC4)CC3)s2)c1`, the max activity is -7.52% [at 0.35 µM]. Under `CCc1ccc(Nc2nc(-c3ccc(OC)cc3)nc3ccccc23)cc1` stands -16.2% [at 0.35 µM]; under `COc1ccc(-c2nc(Nc3ccccc3)c3ccccc3n2)cc1`, 6.36% [at 10 µM].

`COc1ccc(-c2nc(Nc3ccccc3OC)c3ccccc3n2)cc1`: the max activity was 20%. Under `Clc1ccccc1-c1nc(NCCCc2ccccc2)c2ccccc2n1` stands -24.4% [at 10 µM]; under `COc1ccc(Nc2nc(-c3ccc(OC)cc3)nc3ccccc23)cc1`, 12.9%. Under `CCN(CCNc1nc(-c2ccccc2Cl)nc2ccccc12)c1cccc(C)c1` stands 12.3%.

With `COc1ccc(-c2nc(Nc3cc(OC)ccc3OC)c3ccccc3n2)cc1`, the max activity is -18.7% [at 5 µM]. Under `COc1ccc(-c2nc(Nc3ccc(CN4CCCCC4)cc3)c3ccccc3n2)cc1` stands 10.9% [at 10 µM]; under `Cc1ccccc1CC(=O)N1CCC2(CC1)Nc1cc(F)ccc1-n1cccc12`, 10.3% [at 0.68 µM]; under `CCOC(=O)c1cccc(NC(=O)Nc2ccc(-c3nc(-c4ccc(C)cc4C)co3)cc2)c1`, -3.92% [at 1.35 µM].

Take `CCOc1ccc(-c2nc(CN3CCN(C(=O)Nc4cccc(C)c4C)CC3)c(C)o2)cc1`: the max activity was -7.65% [at 0.68 µM]. To `O=C(CC1Nc2c3ccccc3nc(=S)n2C1=O)NCCc1ccccc1` (stereo not given) belongs -10.8% [at 0.68 µM].

`Cc1ccc(C)c(-c2coc(-c3ccc(NC(=O)NCc4cccc(F)c4)cc3)n2)c1`: the max activity was 9.05%. Take `Cc1oc(-c2cccc(Cl)c2)nc1CSc1nc2c(c(=O)[nH]1)CN(C(C)C)CC2`: the max activity is 17.7% [at 0.68 µM].

In the case of `COc1ccc(-c2nc(Nc3ccc(F)cc3)c3ccccc3n2)cc1`, the max activity is -11.2% [at 2.6 µM]. On to `CCOc1ccc(Nc2nc(-c3ccc(OC)cc3)nc3ccccc23)cc1`, for which the max activity is 9.36%. Under `COc1ccc(-c2nc(Nc3ccc(Cl)cc3)c3ccccc3n2)cc1` stands 10.4% [at 0.35 µM]. `COc1ccc(-c2nc(Nc3ccc(C)c(Cl)c3)c3ccccc3n2)cc1`: the max activity is 13% [at 0.35 µM]. To `O=C(Cc1cccc(F)c1)N1CCC2(CC1)Nc1cc(F)ccc1-n1cccc12` belongs -7.02% [at 2.6 µM]; to `CCOc1ccccc1CNc1nc(-c2ccc(Cl)cc2)nc2ccccc12`, 22.2%. To `COc1ccccc1NC(=O)Nc1ccc(-c2nc(-c3ccccc3)co2)cc1` belongs 62.5% [at 10 µM]; to `COc1cccc(CC(=O)Nc2ccc(-c3nc(-c4cc(C)ccc4C)co3)cc2)c1`, -7.87%; to `CCC(C)Nc1nc(-c2ccc(Cl)cc2)nc2ccccc12` (stereo not given), -11.3% [at 10 µM].

`CN1[C@@H]2c3ccc(/C=C/c4ccccc4)c(=O)n3C[C@H]1[C@H](CO)[C@H]2C(=O)NC1Cc2ccccc2C1`: the max activity is 43.1% [at 5 µM]. To `CCCNC(=O)[C@H]1[C@H](CO)[C@H]2Cn3c(ccc(C4=CCCCC4)c3=O)[C@H]2N1Cc1ccccc1F` belongs 16.8% [at 10 µM]; to `O=C(CCn1cnc2cc(-c3noc(CCc4c[nH]c5ccccc45)n3)ccc21)N1CCCC1`, -14.5% [at 0.16 µM]; to `O=C(CCn1cnc2cc(-c3noc(-c4cccc5[nH]ccc45)n3)ccc21)N1CCCC1`, -15.6% [at 0.35 µM].

In the case of `COc1ccc(NC(=O)Nc2ccc(-c3nc(-c4ccc(C)cc4)co3)cc2)cc1`, the max activity was 43.2% [at 10 µM].

(Values after PubChem BioAssay AID1259418 (Broad Institute, 2018).)
